72 compounds from PubChem BioAssay AID1259421 (Broad Institute, 2018) can be followed below.

Each structure is given as a SMILES string. Where “and” joins values, the source holds several entries; their conditions need not be identical. Identical values can stand only once. Screen size: about 6,400 compounds; about 610 (9.5%) were called active. No stated cut-off is given here; in the data, active means activity change below about -70%; inconclusive means no clear call, values can overlap the other calls; inactive means above that. For the sample, actives were picked, then their nearest neighbours and some compounds at random. Some structures have more than one record in an assay (separate samples or runs), and their calls can disagree. Where a SMILES comes first, the peptide text is derived from it.

This assay can be described thus: Toxoplasma gondii ME49Luc growth in HeLa cells, luciferase, no IFN-y, primary screen (AID 1259421). As to conditions: T. gondii ME49Luc in HeLa, 72 h, stronger effect = lower value, concentration not given here.
Consider `NCCNS(=O)(=O)c1cccc2cnccc12`, for which the activity change, negative = inhibition is 1.67% (inactive).
`Nc1nc(NCCNc2ncc(-n3ccnc3)c(-c3ccc(Cl)cc3Cl)n2)ccc1[N+](=O)[O-]`: the activity change, negative = inhibition is 38.7% (inactive).
On to `CC(=O)NS(=O)(=O)c1ccc(NC(=O)c2ccccc2C(=O)O)cc1`, for which the activity change, negative = inhibition was 1.07% (inactive).
Take `CCOc1ccc(Cc2cc([C@@]34OC[C@@](CO)(O3)[C@@H](O)[C@H](O)[C@H]4O)ccc2Cl)cc1`: the activity change, negative = inhibition was 12.2% (inactive).
As to `CC(C)(C)NC(=O)[C@H]1CCC2C3CCC4NC(=O)C=C[C@]4(C)C3CC[C@@]21C` (some centres not stated), the activity change, negative = inhibition is 13.3% (inactive).
`COc1ccnc2[nH]cc(C(=O)C(=O)N3CCN(C(=O)c4ccccc4)C[C@H]3C)c12`: the activity change, negative = inhibition was 5.24% (inactive).
As for `COc1ncc(-c2ccc3nccc(-c4ccnnc4)c3c2)cc1NS(=O)(=O)c1ccc(F)cc1F`, the figure is -79.5% (active).
As for `N#CCNC(=O)c1ccc(-c2ccnc(Nc3ccc(N4CCOCC4)cc3)n2)cc1`, the figure is -88.6% (active); as for `O=C(OC1C[C@@H]2CC3C[C@H](C1)N2CC3=O)c1c[nH]c2ccccc12` (some centres not stated), -0.997% (inactive); as for `CC(C)ON([C@@H](C(=O)NO)C(C)C)S(=O)(=O)c1ccc(-c2ccccc2)cc1`, -87.2% (active).
With `COc1cccc(O)c1O`, the activity change, negative = inhibition is -4.12% (inactive).
Then `COc1cccc(C=NC=Nc2cccc(OC)c2)c1`, with 10.3% (inactive).
On to `CC(=O)c1cc([N+](=O)[O-])c(Sc2cccc(Cl)c2Cl)s1`, for which the activity change, negative = inhibition is 14.1% (inactive).
Then `CC[C@@]1(O)C(=O)OCc2c1cc1n(c2=O)Cc2cc3c(CN(C)C)c(O)ccc3nc2-1`, with -89.6% (active); and `C/C(=C/c1ccc(C(=O)O)cc1)c1ccc2c(c1)C(C)(C)CCC2(C)C`, with -3.41% (inactive).
Consider `CC[C@]1(O)CC2CN(CCc3c([nH]c4ccccc34)[C@@](C(=O)OC)(c3cc4c(cc3OC)N(C=O)[C@H]3[C@@](O)(C(=O)OC)[C@H](OC(C)=O)[C@]5(CC)C=CCN6CC[C@]43[C@@H]65)C2)C1` (some centres not stated), for which the activity change, negative = inhibition was -76.5% (active).
Consider `CC(C)[C@H](CO)Nc1nc(Nc2ccc(C(=O)O)c(Cl)c2)c2ncn(C(C)C)c2n1`, for which the activity change, negative = inhibition was 13% (inactive) and 1.51% (inactive).
Then `Cc1c(C(=O)Nc2ccc(N3CCC(N4CCOCC4)CC3)c(C#N)c2)cnn1-c1ccc(Cl)cc1`, with -92.1% (active); and `CCN(CC)CCNC(=O)c1ccc(I)cc1`, with 11.1% (inactive).
Turning to `Cc1[nH]cnc1CN1CCc2c(c3ccccc3n2C)C1=O`, the activity change, negative = inhibition was 17% (inactive).
Then `O=c1c(OC2OC(CO)C(O)C(O)C2O)c(-c2ccc(O)c(O)c2)oc2cc(O)cc(O)c12` (configuration not stated), with -1.42% (inactive); and `CC(C)=CCC/C(C)=C/COc1ccc2ccc(=O)oc2c1`, with 17.8% (inactive).
Turning to `C=CC(=O)N1CCC[C@@H](n2nc(-c3ccc(Oc4ccccc4)cc3)c3c(N)ncnc32)C1`, the activity change, negative = inhibition was -76.1% (active).
As to `O=C(NCCc1ccc(O)c(O)c1)C12CC3CC(CC(C3)C1)C2`, the activity change, negative = inhibition was 1.2% (inactive).
Regarding `C=C1C[C@]23C[C@@]1(O)CC[C@H]2[C@@]12C=C[C@H](O)[C@@](C)(C(=O)O1)[C@H]2[C@@H]3C(=O)O`, the activity change, negative = inhibition was 13.1% (inactive).
As for `O=C(O)c1ccc2c(c1)nc(Nc1cccc(Cl)c1)c1ccncc12`, the activity change, negative = inhibition is -81.6% (active).
`CO[C@@]12[C@H](COC(N)=O)C3=C(C(=O)C(C)=C(N)C3=O)N1C[C@@H]1N[C@@H]12`: the activity change, negative = inhibition was -10.9% (inactive).
With `O=P(O)(O)OC[C@H]1OC(O)[C@H](O)[C@@H](O)[C@@H]1O` (some centres not stated), the activity change, negative = inhibition was 7.08% (inactive).
For `CCC1OC(=O)[C@H](C)C(=O)[C@H](C)[C@@H](OC2O[C@H](C)C[C@H](N(C)C)[C@H]2O)[C@](C)(OC)C[C@@H](C)C(=O)[C@H](C)[C@H]2N(CCCCn3cnc(-c4cccnc4)c3)C(=O)O[C@@]12C` (some centres not stated), the activity change, negative = inhibition is -5.19% (inactive).
Then `O=C1c2ccccc2CCC1CNCCc1ccc(O)cc1` (configuration not stated), with 9.23% (inactive); and `COc1ccc2cc1Oc1cc3c(cc1OC)CC[N+](C)(C)[C@H]3Cc1ccc(cc1)Oc1c(OC)c(OC)cc3c1[C@@H](C2)[N+](C)(C)CC3`, with 18.6% (inactive).
As for `CC(=O)OCC(=O)[C@@]1(O)CCC2C3C[C@H](C)C4=CC(=O)C=CC4(C)C3[C@@H](O)CC21C` (some centres not stated), the activity change, negative = inhibition was -6.72% (inactive).
Take `CN(C)Cc1ccc(-c2nc3cccc4c3n2CCNC4=O)cc1`: the activity change, negative = inhibition was 4.67% (inactive).
`CCCCC#Cc1nc(NC)c2ncn(C3OC(CO)C(O)C3O)c2n1` (configuration not stated): the activity change, negative = inhibition is -3.28% (inactive).
On to `O=Cc1ccc(CO)o1`, for which the activity change, negative = inhibition was 3.95% (inactive).
`C[N+](C)(CCOc1ccccc1)Cc1ccccc1`: the activity change, negative = inhibition is 13.6% (inactive).
As for `COc1ccccc1N1CCN(CCCCNC(=O)c2ccc(-c3ccc(C(C)=O)cc3)cc2)CC1`, the figure is 7.26% (inactive); as for `CO/N=C(/C(=O)NC1C(=O)N2C(C(=O)O)=C(CSc3nc(=O)c(=O)[nH]n3C)CSC12)c1csc(N)n1` (configuration not stated), -0.639% (inactive); as for `CC1(O)CC(c2nc(-c3ccc4ccc(-c5ccccc5)nc4c3)c3c(N)nccn23)C1` (configuration not stated), -27.9% (inactive).
With `CC(SC(=O)c1cccs1)C(=O)NCC(=O)O` (configuration not stated), the activity change, negative = inhibition was 13% (inactive).
Then `O=C(/C=C/c1ccc(CN(CCO)CCc2c[nH]c3ccccc23)cc1)NO`, with -83.9% (active).
Take `CSCC1CN(/N=C/c2ccc([N+](=O)[O-])o2)C(=O)O1` (configuration not stated): the activity change, negative = inhibition is 3.31% (inactive).
Regarding `CN[C@@H]1C[C@H]2O[C@@](C)([C@@H]1OC)n1c3ccccc3c3c4c(c5c6ccccc6n2c5c31)C(=O)N[C@H]4O`, the activity change, negative = inhibition is -88.9% (active).
`Cc1ccc(-c2cc(C(F)(F)F)nn2-c2ccc(S(N)(=O)=O)cc2)cc1`: the activity change, negative = inhibition is 17% (inactive) and 0.0196% (inactive).
Then `CC(=O)O[C@@H]1CC2C(C)(CC[C@H](O)C2(C)C)C2CC[C@]3(C)C(=CC(=O)O[C@H]3c3ccoc3)C21C` (some centres not stated), with -5.23% (inactive).
Take `CC12C=CCC1C1CCC3CC(=O)CCC3(C)C1CC2` (configuration not stated): the activity change, negative = inhibition is 14.3% (inactive).
Take `COc1ccc2c(c1)c1c3n2CCN(C)C3=NCC1`: the activity change, negative = inhibition was 14.7% (inactive).
Consider `CC1=CC(=O)CC(C)(C)[C@@]1(O)/C=C/C(C)=C\C(=O)O`, for which the activity change, negative = inhibition was 0.0395% (inactive).
Turning to `CCCCCCCCCCCCCCCC(=O)OC1C(SC)OC(C(NC(=O)C2CC(CCC)CN2C)C(C)Cl)C(O)C1O` (configuration not stated), the activity change, negative = inhibition is -9.26% (inactive).
In the case of `OCC1OC2OC3C(CO)OC(OC4C(CO)OC(OC5C(CO)OC(OC6C(CO)OC(OC7C(CO)OC(OC8C(CO)OC(OC1C(O)C2O)C(O)C8O)C(O)C7O)C(O)C6O)C(O)C5O)C(O)C4O)C(O)C3O` (configuration not stated), the activity change, negative = inhibition was 1.48% (inactive).
As to `Fc1ccc(-n2cc(CCCCN3CCC4(CC3)OCc3ccccc34)c3ccccc32)cc1`, the activity change, negative = inhibition is -77.2% (active).
As to `COc1cc([C@@H]2c3cc4c(cc3[C@@H](O[C@@H]3O[C@@H]5CO[C@@H](C)O[C@H]5[C@H](O)[C@H]3O)[C@H]3COC(=O)[C@H]23)OCO4)cc(OC)c1O`, the activity change, negative = inhibition is -10.1% (inactive) and -3.38% (inactive) and 9.65% (inactive).
Then `COc1ccc(CCNCC(O)COc2cccc(C)c2)cc1OC` (configuration not stated), with 9.54% (inactive).
Consider `CN(CCc1ccc(Cl)c(Cl)c1)CC(O)COc1ccc(NS(C)(=O)=O)cc1` (configuration not stated), for which the activity change, negative = inhibition was -4.31% (inactive) and -8.47% (inactive).
As for `OC[C@@H](O)C(O)[C@@H](O)CO` (some centres not stated), the figure is 8.06% (inactive); as for `COc1ccc2nc(S(=O)Cc3ncc(C)c(OC)c3C)[nH]c2c1` (configuration not stated), 29.5% (inactive) and 32.8% (inactive) and 15.1% (inactive); as for `Cc1cc(C)c(N(Cc2ccccc2)S(=O)(=O)c2ccc(OCCNC(=O)c3cc4ccccc4o3)cc2)c(C(=O)NO)c1`, -49.7% (inactive).
`c1ccc(CNc2nc(NCc3ccccc3)c3ccccc3n2)cc1`: the activity change, negative = inhibition was -83.6% (active).
As to `O=C(/C=C\n1cnc(-c2cc(C(F)(F)F)cc(C(F)(F)F)c2)n1)N1CC(F)(F)C1`, the activity change, negative = inhibition is -81.3% (active).
Consider `C=C[C@@H]1C[C@]1(NC(=O)[C@@H]1C[C@@H]2CN1C(=O)[C@H](C(C)(C)C)NC(=O)O[C@@H]1C[C@H]1CCCCCc1nc3ccc(OC)cc3nc1O2)C(=O)NS(=O)(=O)C1CC1`, for which the activity change, negative = inhibition is 0.122% (inactive).
As for `N=C1CCCN1Cc1[nH]c(=O)[nH]c(=O)c1Cl`, the figure is 3.86% (inactive); as for `CC(=O)O[C@H]1C(=O)[C@@]2(C)[C@H]([C@H](OC(=O)c3ccccc3)[C@]3(O)C[C@H](OC(=O)[C@H](O)[C@@H](NC(=O)c4ccccc4)c4ccccc4)C(C)=C1C3(C)C)[C@]1(OC(C)=O)CO[C@@H]1C[C@@H]2O`, -84.9% (active) and -74.8% (active).
As to `O=c1cc(-c2ccc(O)cc2)oc2cc(O)ccc12`, the activity change, negative = inhibition is 22.2% (inactive).
On to `NCC(=O)N[C@@H](CCC(N)=O)C(=O)O` (H-Gly-Gln-OH), for which the activity change, negative = inhibition is 6.58% (inactive).
`N[C@@H](CSCCCO)C(=O)O`: the activity change, negative = inhibition was 9.56% (inactive) and 5.2% (inactive).
Then `CC(C)n1cnc2c(NCc3ccccc3)nc(NCCCO)nc21`, with 0.139% (inactive); and `c1ccc(-c2ccc(C(c3ccccc3)n3ccnc3)cc2)cc1` (configuration not stated), with -68.3% (inactive) and -81.5% (active).
In the case of `COc1ccc(-c2cc(=O)c3c(O)c(OC)c(O)cc3o2)cc1OC`, the activity change, negative = inhibition is 48.9% (inactive).
Take `CC[C@@]1(O)C(=O)OCc2c1cc1n(c2=O)Cc2cc3cc(O)ccc3nc2-1`: the activity change, negative = inhibition is -73.3% (active) and -92.8% (active).
Take `CC(=O)NC[C@H]1CN(c2ccc(-c3ccc(CNCc4cn[nH]n4)cc3)c(F)c2)C(=O)O1`: the activity change, negative = inhibition was -34.7% (inactive).
With `COc1ccc(C(=O)CCC(=O)O)c2ccccc12`, the activity change, negative = inhibition was 2.31% (inactive).
Consider `COC(=O)N[C@H](C(=O)N1CC2(CC2)C[C@H]1c1ncc(-c2ccc3c(c2)C(F)(F)c2cc(-c4ccc5nc([C@@H]6[C@H]7CC[C@H](C7)N6C(=O)[C@@H](NC(=O)OC)C(C)C)[nH]c5c4)ccc2-3)[nH]1)C(C)C`, for which the activity change, negative = inhibition was -11.8% (inactive).
